From PubChem
The list is not random: actives were taken first. Their share in the collection is about 10%.
HP1b chromo inh – HP1-beta chromodomain-methylated histone interaction inhibition; Potency, µM (highest dose often 114 µM), for the others: at the highest dose activity change, negative = inhibition, usual class: inhibitors; AlphaScreen HP1-beta / biotin-H3K9me3 peptide binding; P83916; hit rate 0.56% among 390,000; also: nearly all actives have a fitted effect of over 70% in size
Target sequence (P83916 whole entry, looked up): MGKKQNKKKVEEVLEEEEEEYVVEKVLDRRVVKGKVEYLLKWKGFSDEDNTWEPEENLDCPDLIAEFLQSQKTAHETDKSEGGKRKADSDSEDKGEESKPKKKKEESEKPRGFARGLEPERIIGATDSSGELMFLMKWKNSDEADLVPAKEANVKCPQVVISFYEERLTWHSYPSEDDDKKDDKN
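HP1-beta protein (50 nM final) preincubated 30 min at room temperature with biotinylated H3(1-18)K9me3 peptide (50 nM) in PBS pH 7.4, 0.01% Tween-20, then compound added for 30 min. AlphaScreen streptavidin donor/nickel chelate acceptor beads (10 ug/mL final), 30 min dark, luminescence read.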
JMJD2A Tudor – blocks the human JMJD2A Tudor domain | O75164 | AlphaScreen JMJD2A-Tudor / H3K4me3 peptide binding | Potency, µM (highest dose often 114 µM), without a hit: top-dose activity change, negative = inhibition, hits mostly inhibitors | hit rate 4.4% among 390,000; also: % is scaled to controls: 0 for no effect and ±100 for the full control effect; nearly all actives have a fitted effect of over 50% in size
GLS inh – blocks human kidney-isoform glutaminase activity. AID 624170. hit rate 0.21% among 410,000. Potency, µM (doses to about 45.5 µM), for the others: top-dose activity change, negative = inhibition, usual class: inhibitors. GLS enzymatic activity, qHTS titration; also: % is scaled to controls: 0 for no effect and ±100 for the full control effect
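Read-out is an Amplex red fluorescence increase coupled through glutamate oxidase and HRP, measured before and after 30 min room-temperature incubation. hKGA is in 45 mM KH2PO4 (pH 8.2) with 0.02% Tween-20; glutamine added as 1mM solution.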
BAZ2B inh – BAZ2B (human) inhibition; AlphaScreen BAZ2B-H3K14Ac peptide displacement; Q9UIF8; AID 504333; Potency, µM (series often up to 114 µM), for the others: at the top dose activity change, negative = inhibition, usual class: inhibitors; hit rate 4.4% among 360,000; also: % is scaled to controls: 0 for no effect and ±100 for the full control effect; nearly all actives have a fitted effect of over 60% in size
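BAZ2B 50 nM plus b-H3(5-23)K14Ac 50 nM, PBS pH 7.4/0.01% Tween-20, 30 min RT; compound added (max 110 uM), 30 min RT; streptavidin donor/Ni-chelate acceptor beads 10 ug/mL final, 20 min dark; AlphaScreen read.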
G9a inh – blocks human histone lysine methyltransferase G9a. Q96KQ7. G9a H3K9 monomethylation, AlphaScreen, 2 h. Potency, µM (top dose mostly 102 µM), for the others: at the top dose activity, negative = inhibition, hits mostly inhibitors. hit rate 8.8% among 350,000. AID 504332; also: % is scaled to controls: 0 for no effect and ±100 for the full control effect; nearly all actives have a fitted effect of over 75% in size
Target sequence (Q96KQ7 913-1193 limits assumed): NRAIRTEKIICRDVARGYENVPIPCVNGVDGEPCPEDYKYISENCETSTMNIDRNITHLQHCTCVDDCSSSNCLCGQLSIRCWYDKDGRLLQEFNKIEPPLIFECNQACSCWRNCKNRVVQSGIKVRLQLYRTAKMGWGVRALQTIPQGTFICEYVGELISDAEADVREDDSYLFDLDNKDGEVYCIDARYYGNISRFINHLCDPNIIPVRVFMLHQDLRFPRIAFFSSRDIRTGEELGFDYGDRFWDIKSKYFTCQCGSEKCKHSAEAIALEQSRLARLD
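Signal arises when biotinylated H3K9 peptide, once monomethylated, bridges streptavidin donor and antibody-captured acceptor beads. Enzyme at 20 nM was preincubated 15 min with test compounds; peptide 500 nM and SAM 20 uM then reacted for 2 h.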
Active calls of the source: *; [ ] = dose if it differs, or a comment. Calls follow the shape of the dose curve; as a rule, active = well fitted curve in the direction sought with a large enough effect; inconclusive = small, poorly fitted or top-dose-only effect, or another doubt; inactive = no such curve, though single readings can be large; an effect the other way counts as inactive or inconclusive. Potency is read from the fitted curve at half-maximal effect.

Screening CN(C)c1ccc(/C=C/c2ccncc2)cc1 returned HP1b chromo inh 32%, JMJD2A Tudor -29%, GLS inh 1%, BAZ2B inh inconclusive and G9a inh inconclusive.
Cc1ccc(C2CC(=O)NC(SCC(N)=O)=C2C#N)s1 (stereo not given) was read as HP1b chromo inh 43%, JMJD2A Tudor -14%, GLS inh 12%, BAZ2B inh -13% and G9a inh -12%[59 µM].
Screening Cc1ccc(C(=O)OCC(=O)Nc2sccc2C(N)=O)cc1NC(=O)c1ccco1 returned HP1b chromo inh 26%, JMJD2A Tudor -12%[57.1 µM], GLS inh -4%, BAZ2B inh -34% and G9a inh 0.89µM*.
For O=C(O)/C=C/C(=O)Nc1ccc(SC(F)(F)F)cc1 the results were HP1b chromo inh 27%, JMJD2A Tudor 0%[57.1 µM], GLS inh 1%, BAZ2B inh -14% and G9a inh inconclusive.
Screening O=C(C[n+]1cc(-c2ccccc2)n2c1CCCCC2)c1ccc(Br)cc1 returned HP1b chromo inh 16%, JMJD2A Tudor -17%, GLS inh -4%, BAZ2B inh -24% and G9a inh 50µM*.
`O=C(c1ccc(C#Cc2ccccc2)o1)N1CCN(c2ccccn2)CC1` gave HP1b chromo inh inconclusive, JMJD2A Tudor -18%, GLS inh 0%, BAZ2B inh inconclusive and G9a inh 45µM*.
`CCOc1ccccc1CN1CCNC(=O)C1CC(=O)NCc1nc(C)cs1` (stereo not given) gave HP1b chromo inh 48%, JMJD2A Tudor -23%, GLS inh 2%, BAZ2B inh -25% and G9a inh inconclusive.
For FC(F)(F)c1ccc(Cl)c(N/N=C/c2ccc(N3CCOCC3)s2)c1 the results were HP1b chromo inh -12%, JMJD2A Tudor inconclusive, GLS inh -10%, BAZ2B inh -31% and G9a inh 4µM*.
`Cc1cccc(NC(=O)CCc2c(C)nc3nc(CNC(=O)c4cccc(F)c4)nn3c2C)c1` gave HP1b chromo inh 48%, JMJD2A Tudor 2%, GLS inh 1%, BAZ2B inh -2% and G9a inh -1%[59 µM].
O=C(CN1C(=O)CCSc2ccc(S(=O)(=O)N3CCOCC3)cc21)Nc1ccccc1Cl was read as HP1b chromo inh 7%, JMJD2A Tudor -32%, GLS inh -2%, BAZ2B inh inconclusive and G9a inh -9%[59 µM].
For N#Cc1c(NC(=S)NC(=O)c2ccccc2)sc2c1CCCCC2 the results were HP1b chromo inh inconclusive and JMJD2A Tudor -35%.
For CCc1nnc(NC(=O)C2Cc3ccccc3CN2S(=O)(=O)c2ccc(C)cc2)s1 (stereo not given) the results were HP1b chromo inh 0%, JMJD2A Tudor inconclusive, GLS inh -20%, BAZ2B inh inconclusive and G9a inh 40µM*.
Screening CCn1c2ccccc2c2cc(CN3CCN(Cc4cc(OC)ccc4O)CC3)ccc21 returned HP1b chromo inh inconclusive, JMJD2A Tudor 1µM*, GLS inh -6%, BAZ2B inh 20µM* and G9a inh 10µM*.
For O=C(COC(=O)c1ccc(C(F)(F)F)cc1)Nc1cccc(S(=O)(=O)N2CCCCC2)c1 the results were HP1b chromo inh 25%, JMJD2A Tudor -21%, GLS inh 0%, BAZ2B inh -6% and G9a inh 10µM*.
`OC(COCc1ccccc1)CN1CCN(Cc2ccc3c(c2)OCO3)CC1` (stereo not given) gave HP1b chromo inh -4%, JMJD2A Tudor -25%, GLS inh 20%, BAZ2B inh -28% and G9a inh inconclusive.
`CC1(C)CC(NS(=O)(=O)OCC(Cl)(Cl)Cl)c2cc(C#N)ccc2O1` (stereo not given) gave HP1b chromo inh 22%, JMJD2A Tudor 32µM*, GLS inh 34%, BAZ2B inh 0% and G9a inh -1%.
`COc1ccc(-n2cc(-c3ccccc3)c3c(NCCCN4CCOCC4)ncnc32)cc1` gave HP1b chromo inh inconclusive, JMJD2A Tudor inconclusive, GLS inh -16%, BAZ2B inh inconclusive and G9a inh 50µM*.
For CCOc1ccc(C2C(C(=O)C3CC3)N3C=C(C#N)C=CC3C2(C#N)C#N)cc1 (stereo not given) the results were BAZ2B inh -36% and G9a inh 25µM*.
`O=C(CSc1nc2c([nH]c3ccccc32)c(=O)n1-c1ccccc1)Nc1cccc(C(F)(F)F)c1` gave HP1b chromo inh 17%[57 µM], JMJD2A Tudor -22%, GLS inh -12%, BAZ2B inh -2% and G9a inh 10%[59 µM].
COc1ccc2c(c1OC)C(=O)N1C2SC(C)(C)[C@H]1C(=O)NC1CCCC1 (stereo not given in full) was read as HP1b chromo inh 39%, JMJD2A Tudor -18%, GLS inh 4%, BAZ2B inh -2% and G9a inh -3%[12.7 µM].
Screening C=CCN(CC=C)CCOc1cccc2ccccc12 returned HP1b chromo inh inconclusive, JMJD2A Tudor 20µM*, GLS inh 4%, BAZ2B inh 50µM* and G9a inh 11µM*.
`COc1ccc(-c2csc(NCCn3c(C)nc4cc(C(F)(F)F)ccc43)n2)cc1` gave HP1b chromo inh -8%, JMJD2A Tudor -31% and GLS inh -11%.
Screening O=C(CCN1CCCCC1)NNC(=S)NC(=O)c1ccc(Br)cc1 returned HP1b chromo inh 11%, JMJD2A Tudor inconclusive, GLS inh -19%, BAZ2B inh inconclusive and G9a inh 11µM*.
`C#CCOCCOCCOCCNc1nc(N2CCN(C(=O)C(Cc3cc4ccccc4[nH]3)n3cc(C(N)Cc4ccc(O)cc4)nn3)CC2)nc(N2CCN(C(=O)C(CCC(=O)O)n3cc(C(N)C(C)CC)nn3)CC2)n1` (stereo not given) gave HP1b chromo inh -6%, JMJD2A Tudor 45µM*, GLS inh 15%, BAZ2B inh 32µM* and G9a inh -29%[2.33 µM].
Screening COc1ccc(-c2c(C)nn(Cc3ccccc3)c2N)cc1 returned HP1b chromo inh 9%, JMJD2A Tudor -29%, GLS inh -5%, BAZ2B inh -35% and G9a inh 45µM*.
`CC(=O)c1cccc(OCC(O)CNCC2COc3ccccc3O2)c1` (stereo not given) gave HP1b chromo inh 50µM*, JMJD2A Tudor 0.79µM*, GLS inh 0%, BAZ2B inh 32µM* and G9a inh 26%[0.501 µM].
For COC(=O)[C@]12CCCCC=C1N(Cc1ccc(Cl)cc1Cl)C(=O)[C@H](CC(=O)N1CCN(C(=O)C3CC3)CC1)C2 the results were GLS inh 6%.
For O=S(=O)(c1ccc(F)cc1)N1CCN(Cc2cc3c(cc2Br)OCCO3)CC1 the results were HP1b chromo inh 47%, JMJD2A Tudor -2%, GLS inh -2%, BAZ2B inh 1% and G9a inh 17%[2.33 µM].
